FMDV antiviral: blocks foot and mouth disease virus; Potency, µM (highest dose often 57.9 µM), hits mostly inhibitors; 1.2% of 410,000 active; AID 1159524; FMDV antiviral cell-based qHTS; calls by dose curve; tested in HEK293T cells; note: read-out not given here; nearly all actives have a fitted effect of over 45% in size
RE007 growth inh: less growth of the S. pombe RE007 Vpr strain | Potency, µM (titrated, usually from 92.2 µM), actives largely listed as inhibitors | S. pombe RE007 Vpr strain, BacTiter-Glo ATP luminescence, 24 h | 0.21% of 360,000 active; active = well fitted falling curve with a large enough effect; inconclusive = small, poorly fitted or top-dose-only effect; inactive = no such curve, though single readings can be large or run the other way; note: nearly all actives have a fitted effect of over 50% in size
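Fission yeast strain RE007, carrying one chromosomally integrated HIV-1 vpr copy, was seeded at OD 0.01 in PMG+AL medium with 23 nL pinned compound. After 24 h at 30 °C and 99% humidity, viability was read by BacTiter-Glo luminescence.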
Sm TGR block: blocks Schistosoma mansoni thioredoxin glutathione reductase | Q962Y6 | purified TGR, DTNB reduction, TNB absorbance 405 nm | Potency, µM (highest dose often 114 µM), usual class: inhibitors | 3% of 360,000 active | AID 485364; note: nearly all actives have a fitted effect of over 60% in size
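TGR 20 nM + NADPH 100 uM (dispensed conc.), cpd preinc 15 min RT; start with NADPH (500 uM addition) then DTNB (15 mM addition). Kinetic TNB absorbance, 405 nm filter. Four-parameter Hill fit across titration.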
Tb PYK inh: inhibitors of Trypanosoma brucei pyruvate kinase | Q57TT1 | AID 624173 | TbPYK enzyme, Kinase-Glo Plus ATP luminescence, 45 min | 0.12% of 410,000 active | Potency, µM (highest dose often 76.8 µM), hits mostly inhibitors; note: nearly all actives have a fitted effect of over 50% in size
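Luminescent Kinase-Glo Plus end-point after 45 min room-temperature reaction of T. brucei pyruvate kinase started with 130 uM ADP (final). Buffer TEA 50 mM pH 7.2 with KCl, MgCl2, BSA, Tween-20; titration-based qHTS with fitted concentration-effect curves.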
Large screens that a line does not name were inactive. Shown are actives, neighbours in structure and some others; about 3.7% of the full set was active somewhere. Unless noted, calls come from the whole dose curve; as a rule, active = well fitted curve in the direction sought with a large enough effect; inconclusive = small, poorly fitted or top-dose-only effect, or another doubt; inactive = no such curve, though single readings can be large; an effect the other way counts as inactive or inconclusive.

OC[C@H]1O[C@H](n2cnc3c(NC4CCCC4)nc(Cl)nc32)[C@@H](O)[C@@H]1O	none (no result: RE007 growth inh, Sm TGR block, Tb PYK inh)
Cc1ccccc1OCC(=O)Nc1cccc(C(=O)OCc2cc(=O)n3c(C)csc3n2)c1	none (no result: RE007 growth inh)
Cc1oc(-c2ccccc2)nc1CS(=O)CC(=O)NC1CCCCCC1 (configuration not stated)	Sm TGR block 7.1µM
CC(C)CC(=O)NC(=S)Nc1ccccc1F	Sm TGR block inconclusive
COc1c(O)cc2c(c1O)C1OC(CO)C(O)C(O)C1OC2=O (configuration not stated)	none
Cc1ccc(S(=O)(=O)CNC(=S)c2cccc(Cl)c2)cc1	Sm TGR block 3.5µM
Cc1ccc(-n2nnnc2Sc2ccc(S(=O)(=O)NCCN(C)C)cc2[N+](=O)[O-])cc1	FMDV antiviral 12.6µM, Sm TGR block 25.1µM (no result: RE007 growth inh)
COc1cc2nc(N(C)C)c(CNCc3cccc4ccccc34)cc2c(OC)c1OC	none (no result: RE007 growth inh, Sm TGR block, Tb PYK inh)
O=C(Oc1ccc([N+](=O)[O-])cc1)c1cc(-c2ccccc2)nc2ccccc12	FMDV antiviral 20µM
CCOC(=O)c1c(NC(=O)CSc2ccccc2C(=O)O)sc(C)c1C	none
CCSc1n[nH]c2nc3c(c(=O)n12)C1(CCCC1)Cc1ccccc1-3	FMDV antiviral inconclusive
CCCCOC(=O)c1ccc(Nc2nc3ccccc3c3nnc(C)n23)cc1	none (no result: RE007 growth inh)
Cc1sc2ncnc(N3CCC(C(=O)N(C)CC(=O)Nc4ccc(Cl)c(C(F)(F)F)c4)CC3)c2c1C	FMDV antiviral inconclusive
CC1(C)CC(=O)C=C(OC(=O)c2ccc(Cl)cc2)C1	Sm TGR block 14.1µM
CCC1C/C(=C\c2cccnc2)C(=O)/C(=C/c2cccnc2)C1 (configuration not stated)	FMDV antiviral 3.55µM, RE007 growth inh inconclusive, Sm TGR block inconclusive
Cc1cc(C)c(N2C(=O)CC(Sc3ccccc3N)C2=O)c(C)c1 (configuration not stated)	none (no result: Sm TGR block)
Clc1ccc(OCc2nn3c(-c4ccco4)nnc3s2)cc1	Sm TGR block 32µM
COC(=O)c1ccc(NC(=O)CCS(=O)(=O)c2ccc(Br)s2)cc1	none
O=C1C(=O)N(Cc2ccco2)C(c2cccc(Cl)c2)/C1=C(\O)c1ccc2c(c1)OCCO2 (configuration not stated)	Sm TGR block 35.5µM
CCOC(=O)N1CCN(c2cc(NCCO)c([N+](=O)[O-])c3nonc23)CC1	none
CCc1nc(SCC(=O)Nc2ccc(NC(C)=O)cc2)n[nH]1	none (no result: RE007 growth inh)
COc1ccc(NC(=O)c2ccc3c(=O)n4nc(Nc5cc(C)ccc5C)sc4nc3c2)cc1	none (no result: RE007 growth inh)
Cc1cccc(C)c1-n1nnnc1C(c1cc2ccccc2o1)N1CCC(n2c(=O)[nH]c3ccccc32)CC1 (configuration not stated)	FMDV antiviral 10µM (no result: Sm TGR block)
Cc1ccc(S(=O)(=O)Cn2nnnc2C(C(C)C)N2CCc3ccccc3C2)cc1 (configuration not stated)	Sm TGR block 28µM (no result: FMDV antiviral)
Cc1ccc(CNC(=O)CSc2nc(=O)n(Cc3ccco3)c3c2CCC3)cc1	Sm TGR block 40µM (no result: RE007 growth inh)
CCN(CC)S(=O)(=O)c1ccc(NC2c3ccccc3C(=O)N2Cc2ccco2)cc1 (configuration not stated)	Sm TGR block 22µM
COc1cccc(C=C(C(C)=O)C(=O)c2ccccc2)c1	FMDV antiviral 20µM (no result: Sm TGR block)
CNc1ccc(Br)cc(C(=O)/C=C/c2ccc3c(c2)OCO3)c1=O	FMDV antiviral inconclusive, Sm TGR block 2.82µM
CC(C)Sc1nnc(-c2ccc(S(=O)(=O)N3CCOCC3)cc2)n1C	Sm TGR block 50µM
CC1CC(C)CN(c2oc(-c3ccccc3F)nc2C#N)C1 (configuration not stated)	none
COc1cccc(NC(=O)CN(C)C(=O)c2cc(-c3ccco3)nc3ccccc23)c1	Sm TGR block inconclusive
Cc1cccc(Cn2cc(C(=O)Nc3ccc(F)c(C(F)(F)F)c3)ccc2=O)c1	FMDV antiviral inconclusive (no result: RE007 growth inh)
O=C1c2cccnc2C(O)N1Cc1ccco1 (configuration not stated)	Sm TGR block inconclusive
CC1(C)CC(=O)C(CS(=O)(=O)c2ccccc2)=C(Cl)C1	Sm TGR block 7.1µM
Cc1oc(-c2cccc(Cl)c2)nc1CSc1nc2ncccc2[nH]1	none (no result: RE007 growth inh)
CCOC(=O)c1noc2ncnc(N3CCN(c4cccc(Cl)c4)CC3)c12	none (no result: RE007 growth inh)
COc1ccc(-n2c(CCNC(=O)c3ccccc3C(F)(F)F)nnc2SC)cc1	none (no result: RE007 growth inh, Sm TGR block, Tb PYK inh)
CCCCn1c(SCC(=O)Nc2cccc(OC)c2)nc2ccsc2c1=O	none (no result: RE007 growth inh)
CCOCc1cc(CN2CCN(c3cccc(Cl)c3)CC2)c(O)c2ncccc12	none (no result: RE007 growth inh)
C[n+]1cccc(C2C(C#N)=C(N)Oc3c2ccc2ccccc32)c1 (configuration not stated)	Sm TGR block 39.8µM
c1ccc2nc(N3CCCC3)c(N3CCCC3)nc2c1	none
Oc1ccc(NCc2cccc(OCc3ccc(F)cc3)c2)cc1	Sm TGR block 28.2µM, Tb PYK inh inconclusive
Cc1ccc(CNC(=O)c2cn(C)c(=O)c3c2c2ccccc2n3C)o1	Sm TGR block 22µM
CC(OC(=O)c1cc(Br)ccc1O)C(=O)Nc1ccc(S(=O)(=O)N2CCCC2)cc1 (configuration not stated)	FMDV antiviral 20µM
O=C1NC(=O)N(c2ccccc2F)C(=O)/C1=C/c1cn(CC(=O)N2CCOCC2)c2ccccc12	FMDV antiviral 22.4µM
O=C(C[N+]12CC[N+](CC(=O)c3ccc(F)cc3)(CC1)CC2)c1ccc(F)cc1	none
COc1ccccc1C(=O)N[C@@H]1c2ccccc2C2(CCN(Cc3ccc(C)o3)CC2)[C@H]1O	none (no result: RE007 growth inh, Sm TGR block, Tb PYK inh)
O=C(NC1CCCC1)C(c1ccc(Cl)cc1)N(Cc1ccc(F)cc1)C(=O)CCl (configuration not stated)	FMDV antiviral inconclusive, RE007 growth inh inconclusive, Sm TGR block 7.1µM
O=C(NC1CCCCCCC1)C1CCN(c2nc3ccccc3o2)CC1	FMDV antiviral 14.1µM
CCN(c1ccccc1)S(=O)(=O)c1cc(Br)cc2c1N(C(=O)C1CC1)CC2	none (no result: RE007 growth inh)
O=C(ONc1ccc(N=NC(=O)c2ccccc2O)cc1)c1ccccc1	none
Cn1c(=O)c2c(n3c4ccccc4nc13)NC(=O)CC2c1ccccc1F (configuration not stated)	none (no result: RE007 growth inh)
CS(=O)(=O)N(CC(=O)NCc1ccco1)Cc1ccc(Cl)cc1	Sm TGR block 11.2µM
CC(C)c1ccc(C2CC(=O)c3cnc(N4CCc5ccccc5C4)nc3C2)cc1 (configuration not stated)	none
COC(=O)c1ccc(NC(=O)c2ccc(CN3CCOCC3)cc2)cc1	FMDV antiviral 22µM, Tb PYK inh inconclusive
CCOC(=O)c1cc(OC(=O)c2cccc(F)c2)n(-c2ccccc2)n1	none (no result: RE007 growth inh)
Cn1c(=O)c([N+](=O)[O-])c(NCCCn2ccnc2)c2ccccc21	none

High-throughput results deposited in PubChem by National Center for Advancing Translational Sciences (NCATS).
